# UHRF1 binding – human UHRF1 methylated DNA binding inhibitors; 0.75% of 370,000 active; UHRF1 binding to methylated oligo, TR-FRET; Q96T88; AID 687016; inhibition, % at 4.4 µM; in the data active means inhibition above about 21%;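 further: UHRF1 SRA domain binding a hemimethylated CpG hairpin DNA probe; 0% = median of test compound wells and 100% = reference inhibitor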
# LEDGF integ inh – blocks HIV-1 LEDGF/p75-dependent DNA integration; 0.64% of 370,000 active; inhibition, % at 3.7 µM; TR-FRET IN-LEDGF/p75 DNA integration, Eu/Cy5;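 active means inhibition above the screen-wide mean plus 3 SD, cut at about 13% in these data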;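 further: signal is the Cy5 over europium emission ratio at 671 and 618 nm; 0% = plate median of compound wells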
# PG9 binder – small molecules binding HIV-1 gp120 antibody PG9. TR-FRET gp120-PG9 antibody binding. inhibition, % at 6.7 µM. 0.43% of 360,000 active. AID 624416; in the data active means inhibition above about 8.5%
# rCAG RNA binder – r(CAG) repeat RNA binding | TO-PRO-1 dye displacement fluorescence | inhibition, % at 3 µM | 1.3% of 370,000 active | AID 651821;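 active means inhibition above the plate cutoff, the mean of all test compounds on that plate plus 3 SD, cut at about 35% in these data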;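 further: 0% = DMSO alone and 100% = 100 µM mitoxantrone as full dye displacement; higher means more dye released from RNA so lower well fluorescence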
# MBD2 DNA inh – inhibitors of human MBD2 binding to methylated oligonucleotide; Q9UBB5; 0.31% of 370,000 active; inhibition, % at 4.4 µM; TR-FRET; in the data active means inhibition above about 13%
# Target sequence (Q9UBB5 whole entry, looked up): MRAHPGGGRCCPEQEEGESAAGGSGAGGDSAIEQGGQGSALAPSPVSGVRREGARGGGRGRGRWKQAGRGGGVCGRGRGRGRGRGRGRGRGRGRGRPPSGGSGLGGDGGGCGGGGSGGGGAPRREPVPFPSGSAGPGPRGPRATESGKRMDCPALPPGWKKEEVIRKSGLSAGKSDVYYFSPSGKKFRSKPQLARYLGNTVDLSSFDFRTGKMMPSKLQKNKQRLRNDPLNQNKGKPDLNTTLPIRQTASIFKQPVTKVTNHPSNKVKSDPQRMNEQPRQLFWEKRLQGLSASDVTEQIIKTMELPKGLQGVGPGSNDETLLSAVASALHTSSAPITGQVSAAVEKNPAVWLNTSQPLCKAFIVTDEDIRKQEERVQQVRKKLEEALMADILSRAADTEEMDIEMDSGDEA
# DNMT1 block – DNMT1 (human) enzyme inhibition; P26358; 0.83% of 360,000 active; DNMT1 molecular beacon, Hinp1I cleavage, fluorescence; inhibition (reported as % activation of signal), % at 10 µM; in the data active means inhibition above about 50%
# DNMT1 interf DR – shows spectral interference in the DNMT1 beacon assay | shares compounds with DNMT1 block | molecular beacon fluorescence, spectral interference counter-screen | IC50, µM | 200 tested, under 10 active | AID 602382; call rule not given here
# DNMT1 inh conf – confirmation of human DNMT1 inhibitors; DNMT1 molecular beacon HinP1I cleavage, fluorescence; 8% of 2,300 active; shares compounds with DNMT1 block; AID 602385; inhibition, % at 10 µM;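 active means average inhibition of at least 30% in the single-concentration confirmation test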
# DNMT1 interf – counter-screen for DNMT1 inhibitors: spectral interference. shares compounds with DNMT1 block. DNMT1 molecular beacon spectral interference counterscreen, fluorescence 485/520. activation (fluorescence interference), % at 10 µM. 1% of 2,300 active;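 active means activation of at least 30% at 10 µM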;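 further: DNMT1 catalytic domain with a HinP1I cleavage step and a FAM/dabcyl DNA beacon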
# * marks the source's active call; other numbers are inactive results; / = no result given. Shown are actives, neighbours in structure and some others; about 3.5% of the full set was active somewhere.
SMILES,UHRF1 binding,LEDGF integ inh,PG9 binder,rCAG RNA binder,MBD2 DNA inh,DNMT1 block,DNMT1 inh conf,DNMT1 interf,others
Cc1sc2ncnc(SCC(=O)N3CCCCC3)c2c1C,0.2,-2.9,-1.1,-6.7,3.5,2.0,/,/,
O=C(Cc1nnc(NC(=O)c2ccccc2)s1)N/N=C/c1ccc(O)cc1,-1.9,-0.7,-1.4,13.4,-4.6,-7.7,/,/,
Clc1ccc2c(N/N=C/c3cccc(Br)c3)ccnc2c1,-0.3,0.6,-0.5,14.0,-1.6,80.5*,4.4,3.5,
Cc1cnc2c(N)cc(C)c(C)c2c1,-1.1,-1.4,-7.1,0.7,2.8,-8.4,/,/,
ClC1=CN(C2=NCCC2)CC1,/,/,/,/,/,-12.7,/,/,
CC(=O)Nc1ccc(S(=O)(=O)NCCC(=O)NC(C)c2cccs2)cc1 (stereo not given),-0.6,-5.2,-2.7,5.4,3.7,-1.9,/,/,
O=C(CCc1nc2ccccc2c(=O)[nH]1)NCc1ccco1,0.4,-0.8,-0.8,-2.5,2.5,2.1,/,/,
CCOc1cc(/C=C(/C#N)C(=O)Nc2ccc(OC)cc2)ccc1OCc1ccc(C(=O)O)cc1,1.2,-1.8,-1.2,-3.0,4.2,4.2,/,/,
COC(=O)C1CN(C2CCCC2)CCS(=O)(=O)N1Cc1ccc(OC)cc1 (stereo not given),-2.5,2.8,/,2.2,0.5,/,/,/,
NC(=O)C[n+]1ccc(/C=N/O)cc1,26.2*,1.8,-2.7,2.7,5.8,8.4,/,/,
COc1ccc(OC)c(S(=O)(=O)Nc2cc(OC)c(Cl)cc2OC)c1,-2.4,-2.3,0.3,-6.3,4.0,68.7*,3.7,6.0,
N#Cc1c(N)sc2c1CCCCCC2,-4.5,0.0,-0.7,13.6,-2.9,-7.5,/,/,
COc1cccc(N2CC34C=CC(O3)C(C(=O)O)C4C2=O)c1 (stereo not given),2.4,2.5,1.3,2.5,-0.1,53.2*,5.7,5.8,
COc1ccc2nc(NC(=O)c3cccc(-c4cc5ccccc5oc4=O)c3)sc2c1,5.6,-1.8,4.9,4.4,0.7,57.6*,2.3,-4.7,
Cc1ccc(C(=O)NN2CC(O)=C(c3nc(-c4cccc([N+](=O)[O-])c4)cs3)C2=N)cc1,-0.4,2.0,1.3,21.1,2.5,79.5*,38.9*,-1.9,DNMT1 interf DR=>99
CSc1nnc2c3cc(C)ccc3n(Cc3ccccc3)c2n1,0.8,-0.4,-2.7,-1.0,1.1,77.0*,-3.1,-5.6,
Brc1ccc2c(c1)-c1ccccc1C1=NCCN12,-10.8,-2.6,4.2,6.4,12.9,53.4*,/,/,
COc1ccc(C(=O)Oc2ccc(/C=N/NC(=O)Cc3ccc([N+](=O)[O-])cc3)cc2)cc1,3.3,1.9,1.2,0.1,-2.9,53.3*,2.6,2.1,
CCOC(=O)C1=CCN(S(=O)(=O)c2ccc(F)cc2)C1c1ccc(F)cc1 (stereo not given),4.2,-0.3,2.0,1.2,2.1,/,/,/,
Cc1ccc(CCNC(=O)c2cc(C)nn2-c2ccccc2)cc1,-2.7,-0.6,-2.4,-3.4,-1.6,60.8*,2.2,1.4,
COc1ccccc1N1CCN(c2ccc3cc(S(=O)(=O)N4CCCCC4)ccc3n2)CC1,3.4,1.8,-4.3,3.0,-1.4,-1.7,/,/,
COc1ccc(Nc2ncc(C(=O)O)c3ccccc23)cc1,7.5,-7.3,-4.9,-1.4,2.6,-2.4,/,/,
CCOc1ccc(OCc2ccc(C(=O)NC(C)(C)C)o2)cc1,0.1,-3.1,-0.2,-7.1,3.4,48.8,9.2,2.4,
O=C(NNc1cc(N2CCCC2)nc(N2CCCC2)n1)c1ccc([N+](=O)[O-])cc1,-5.8,-1.0,-1.7,9.4,-8.4,55.6*,-3.6,-11.1,
CCC1(CC)NC(=O)N(CC(=O)Nc2sc3c(c2C(N)=O)CCC3)C1=O,2.2,1.1,-1.5,20.2,2.7,77.3*,3.7,-4.5,
SMILES,UHRF1 binding,LEDGF integ inh,PG9 binder,rCAG RNA binder,MBD2 DNA inh,DNMT1 block,DNMT1 inh conf,DNMT1 interf,others
CCc1ccc(N2CC(C(=O)OCC(=O)Nc3ccc([N+](=O)[O-])cc3)CC2=O)cc1 (stereo not given),2.9,1.6,-0.5,2.5,-1.0,-3.5,/,/,
O=c1c2c([nH]c3ccccc13)C(=C1CCCC1)CC2,/,/,/,/,/,91.9*,7.2,3.5,
Cc1c([N+](=O)[O-])oc2c1C(=O)NCCC2,-1.3,-5.2,0.5,2.3,-0.7,0.1,/,/,
Cc1ccc(C)c(N2C(=O)c3ccc(C(=O)Nc4ccccn4)cc3C2=O)c1,6.7,-2.3,2.6,3.5,1.0,0.9,/,/,
Cc1cc2cc(C#N)c(SCC(=O)Nc3nonc3C)nc2cc1C,-1.6,-2.2,-0.9,3.8,2.1,23.3,/,/,
COC(=O)c1ccc(Oc2ccc(S(=O)(=O)N3CCCCC3)cc2N)cc1,1.4,-1.0,-1.4,-3.7,2.8,-2.7,/,/,
CCOc1cc2[nH]c(=S)n(CCC(=O)NC3CCCCC3)c(=O)c2cc1OCC,-2.4,-3.0,-1.7,1.1,-1.1,51.1*,2.3,-0.6,
O=C(N/N=C/c1ccc(Br)s1)c1cccc([N+](=O)[O-])c1,-4.6,3.9,-0.6,-0.1,-3.4,71.0*,1.2,-0.5,
COc1ccc(OC)c2sc(NC(=O)c3ccc(Br)s3)nc12,-0.9,-1.5,1.5,1.7,9.2,56.6*,2.4,-3.4,
CCOc1cc2[nH]c(=O)n(CCCCC(=O)NC3CCCCCC3)c(=O)c2cc1OCC,-2.6,3.0,0.2,-3.7,3.5,6.1,/,/,
COc1ccc(NC(=O)C2Cc3c(-c4cccc(C(N)=O)c4)ccnc3O2)cc1 (stereo not given),0.8,1.6,-0.6,2.4,-1.2,54.7*,12.0,6.2,
Nc1nc(SCc2ccc(Cl)cc2Cl)nc2nc3c(cc12)CCCC3,-1.3,-1.7,3.6,7.5,-4.0,90.0*,-0.3,-0.8,
Cc1cc(C)c(NC(=O)CSc2nc3ncc(Cl)cc3[nH]2)c(C)c1,-1.7,-0.1,3.0,3.0,-0.2,1.1,/,/,
CCCCCCn1c(=O)[nH]c2nc3cc(N)c(C)cc3nc2c1=O,-50.8,-0.4,-3.3,-247.4,-13.4,63.0*,73.6*,118.1*,
c1ccc(-c2ccc3nnnn3n2)cc1,0.3,-2.7,0.4,-1.9,5.7,3.0,/,/,
NC(=O)c1c(NC(=O)CSc2nnc(-c3ccco3)n2-c2ccccc2)sc2c1CCC2,19.8,2.9,1.8,14.2,8.8,86.2*,3.1,2.9,
O=C(NCCc1ccccn1)c1ccc2c(c1)ncn2C1CCCCC1,0.2,-0.1,/,2.8,-1.7,/,/,/,
